Assay [1] in a line: signal quenchers or enhancers, Cy5 substrate/SSB – biochemical, NIH Clinical Collection, E. coli SSB, artefact control for HCV NS3 helicase inhibitor project (AID 743268). As to conditions: Cy5-oligo bound E. coli SSB, fluorescence interference.
The test system of assay [2] is Hepatitis C virus NS3 helicase. As to the kind of experiment: blockers of NS3h binding to DNA – biochemical, fluorescence polarization, NIH Clinical Collection, primary screen (AID 743270). As to conditions: NS3 helicase binding to Cy5-dT15 DNA, stronger effect = higher value, concentration not given here. Background: In fluorescence polarisation assays a small probe gives low polarisation when free and higher when bound to something large.

The target of assay [3] is Single-stranded DNA-binding protein (Escherichia coli (strain K12)) (UniProt P0AGE0). As to the kind of experiment: SSB-ssDNA binding inhibitors – biochemical, fluorescence polarization, NIH Clinical Collection, counter-screen for HCV NS3 helicase inhibitor project (AID 743271; in the data active = inhibition above about 28%). As to conditions: E. coli SSB-DNA binding, stronger effect = higher value, concentration not given here.

Assay [4] is described as follows: compounds distorting NS3 helicase fluorescence signal – biochemical, NIH Clinical Collection, artefact control for HCV NS3 helicase inhibitor project (AID 743272).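 Also: HCV NS3 helicase with a Cy5 labelled single stranded DNA probe.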 As to conditions: fluorescence interference counterscreen, HCV NS3 helicase assay; stronger effect = lower value. Background: A counterscreen serves to expose hits that act by an unwanted route or on another target.

Assay [5] is described as follows: Wnt pathway potentiators raising nuclear beta-catenin – imaging, WNT3A-conditioned medium, mouse C2C12, NPC library, primary screen (AID 1117326; in the data active = nuclear beta-catenin stimulation mostly above about 4.2%, no sharp cut-off; inactive = mostly below about 10%). As to conditions: stronger effect = higher value.
Assay [6] can be described thus: stimulators of insulin release from INS-1E, primary screen, cell-based, 5 mM glucose, NPC library (AID 1117329;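 active = compound raises insulin release from rat beta cells at 5 mM glucose, no numeric limit stated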). As to conditions: rat INS-1E insulin secretion, at 10 µM, stronger effect = higher value.
Assay [7] can be described thus: growth inhibition of GSK3B-pretreated HCT116 cells – cell-based, CellTiter-Glo, 0.2 to 20 µM (AID 1117336;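 active = compounds lowering colon cancer cell viability after pretreatment blocking the GSK3B kinase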). As to conditions: HCT116 viability after GSK3B inhibitor, at 20 µM, stronger effect = higher value. For orientation: Cellular ATP, detected with luciferase, serves as a proxy for viable cell number.
The nature of assay [8]: inhibition of endothelial tube formation, primary screen, imaging, VEGF stimulated, CD31 staining, tube area, NPC library (AID 1117340;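 active = compound that reduces growth-factor-driven endothelial tube area in a mixed cell culture, no cutoff stated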). As to conditions: VEGF-stimulated ADSC/ECFC co-culture, at 10 µM, stronger effect = higher value.
Assay [9] in a line: GLP1 release stimulators, primary, NCI-H716, NPC library (AID 1117341;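 active = compound raises GLP1 secretion from the human gut endocrine cells, with no numeric limit stated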). As to conditions: NCI-H716 cells, at 10 µM, stronger effect = higher value.
Assay [10] is described as follows: HCT116 colon cancer cell growth inhibition, primary screen, CellTiter-Glo luminescence, NPC library (AID 1117342;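 active = compounds that lower survival of HCT116 colon cancer cells in the luminescence readout, no numeric limit stated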). As to conditions: at 20 µM (top of the series).
Assay [11] can be described thus: reduced SW480 viability measured with CellTiter-Glo, NPC library, primary (AID 1117343;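 active = compounds that lower viability of the colon cancer cells in the luminescence readout, with no numeric limit stated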). As to conditions: CellTiter-Glo luminescence; at 20 µM (top of the series).
Assay [12] is described as follows: NPC library primary testing for decreased DLD-1 cell viability via CellTiter-Glo (AID 1117346;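 active = compounds that lower survival of DLD-1 colon cancer cells in the luminescence readout, no cutoff given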). As to conditions: DLD-1 viability, CellTiter-Glo luminescence; at 20 µM (top of the series).
The target in assay [13] is 6-phosphogluconate dehydrogenase, decarboxylating (Homo sapiens) (UniProt P52209). As to the kind of experiment: inhibition of human phosphogluconate dehydrogenase – biochemical, recombinant enzyme, NADPH absorbance, primary screen (AID 1159550;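 active = at least 20% inhibition of 6-phosphogluconate dehydrogenase activity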). As to conditions: recombinant 6PGD, NADPH absorbance 341 nm; at 10 µM; stronger effect = higher value.
Sequence of 6-phosphogluconate dehydrogenase, decarboxylating (Homo sapiens) (P52209 whole entry, looked up): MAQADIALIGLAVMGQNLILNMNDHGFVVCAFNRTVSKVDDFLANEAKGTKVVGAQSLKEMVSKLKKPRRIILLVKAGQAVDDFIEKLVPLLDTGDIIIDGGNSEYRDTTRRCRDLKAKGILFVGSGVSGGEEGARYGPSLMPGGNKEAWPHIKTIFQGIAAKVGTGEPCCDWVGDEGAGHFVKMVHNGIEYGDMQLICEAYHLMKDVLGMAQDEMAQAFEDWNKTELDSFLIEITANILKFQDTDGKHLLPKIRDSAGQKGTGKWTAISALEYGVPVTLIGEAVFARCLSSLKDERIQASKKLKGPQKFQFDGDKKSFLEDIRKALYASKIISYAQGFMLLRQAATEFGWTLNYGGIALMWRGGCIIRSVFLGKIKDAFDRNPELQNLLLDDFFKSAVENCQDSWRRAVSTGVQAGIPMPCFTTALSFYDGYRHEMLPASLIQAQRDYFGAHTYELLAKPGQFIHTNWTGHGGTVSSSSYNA
Assay [14] can be described thus: EMT-state selective cytotoxicity in co-culture – imaging, PC-3E GFP, TEM4-18 mCherry, primary screen (AID 1345086;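 active = compounds killing one labelled cell type while sparing the other, by normalised counts and ratio limits, not self-fluorescent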;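 as to all read-outs here: cells exposed to compound for 72 h before imaging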;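 as to red/green cell ratio (normalised): normalised mesenchymal count divided by normalised epithelial count so high means epithelial killing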). As to conditions: PC-3E GFP / TEM4-18 mCherry co-culture, imaging cell counts, at 1 µM; for red/green cell ratio (normalised): actives lie on both sides, counts scaled to control wells, 1 = unselective.
Assay [15] in a line: MELAS cybrid and Rieske KO viability enhancers – cell-based, MELAS cybrids, Rieske KO mouse fibroblasts, CellTiter-Glo, primary screen (AID 1508586;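 active = mean z-score across replicates of 1.96 or higher in either the MELAS or the Rieske mutant cell line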;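 also: z relative to plate mean and SD of compound and empty wells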). As to conditions: low glucose.
In assay [16] the target is NAD(+) hydrolase SARM1 (Homo sapiens) (UniProt Q6SZW1). Briefly: blocking NAD cleavage by SARM1 SAM-TIR – cell lysate, NAD-Glo luminescence (AID 1508614;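 active = compound whose remaining NAD level is above about 45 nM, limit read from the data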;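 also: higher remaining NAD means stronger inhibition of SARM1 NADase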). As to conditions: SAM-TIR HEK293T lysate NADase, at 1 µM, stronger effect = higher value.
Sequence of NAD(+) hydrolase SARM1 (Homo sapiens) (Q6SZW1 whole entry, looked up, the tested form may be a part): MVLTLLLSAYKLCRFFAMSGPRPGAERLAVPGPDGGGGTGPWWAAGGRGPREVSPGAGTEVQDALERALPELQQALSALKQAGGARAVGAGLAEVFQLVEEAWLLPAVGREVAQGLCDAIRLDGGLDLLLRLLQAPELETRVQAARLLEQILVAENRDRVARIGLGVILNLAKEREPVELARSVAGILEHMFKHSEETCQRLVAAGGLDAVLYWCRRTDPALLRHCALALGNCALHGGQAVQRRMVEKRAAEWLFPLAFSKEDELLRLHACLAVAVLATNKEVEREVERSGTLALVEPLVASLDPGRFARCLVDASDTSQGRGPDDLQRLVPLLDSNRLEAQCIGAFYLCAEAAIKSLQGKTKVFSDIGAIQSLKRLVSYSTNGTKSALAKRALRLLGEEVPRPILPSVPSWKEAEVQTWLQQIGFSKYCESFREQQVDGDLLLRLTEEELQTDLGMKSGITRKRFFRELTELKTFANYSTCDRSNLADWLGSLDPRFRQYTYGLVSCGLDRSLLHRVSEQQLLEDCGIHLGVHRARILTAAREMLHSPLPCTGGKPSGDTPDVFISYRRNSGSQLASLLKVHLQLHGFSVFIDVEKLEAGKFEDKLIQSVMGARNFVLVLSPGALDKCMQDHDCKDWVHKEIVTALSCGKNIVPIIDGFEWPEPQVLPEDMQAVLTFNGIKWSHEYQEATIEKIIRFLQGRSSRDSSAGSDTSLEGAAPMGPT
Assay [17] concerns the target Mitogen-activated protein kinase 7 (Homo sapiens) (UniProt Q13164). As to the kind of experiment: Gal4-ERK5 driven luciferase induction – cell-based, HTS, primary screen (AID 1508626;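 active = luciferase signal above three times the same-plate solvent-only control wells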;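 also: luciferase driven by Gal4-ERK5 fusion binding five Gal4 sites before minimal TATA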). As to conditions: HeLa Gal4-ERK5 transactivation, 18 h, at 5 µM, stronger effect = higher value.
The next assay concerns F380Y. Briefly: BK channel mutant inhibitors and activators – cell-based, U2OS BacMam, thallium flux, beta subunits, selectivity assay, profiling panel (AID 1259406;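 active = thallium flux through the channel raised or lowered by more than 3 SD from vehicle-only wells, actives on both sides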;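 also: initial slope of Thallos dye fluorescence rise after thallium is added; log ratio against the mean of 0.3% DMSO vehicle wells on the same plate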). As to conditions: U2OS BacMam BK variants, at 30 µM.
Assay [18] can be described thus: P. berghei load reduction in hepatocytes – cell-based, HepG2, luciferase luminescence, HepG2 viability, primary screen (AID 624349; in the data active = parasite load remaining mostly below about 12%, no sharp cut-off; inactive = mostly above about 10%;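 also: 100% = mean of DMSO negative control wells on the same plate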). As to conditions: P. berghei liver stage in HepG2, luciferase luminescence, concentration not given here; parasite load remaining: stronger effect = lower value; viability: measured here: HepG2 viability without parasites.
The nature of assay [19]: viability loss with induced miR-34 in A549 – imaging, A549 dox-inducible miR-34, nuclei and caspase counts, primary screen (AID 1347080;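 active = compounds whose cell count with miR-34 switched on is under 0.7 times the count with it off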). As to conditions: A549 miR-34 inducible, Hoechst nuclei count, 48 h.
Where [20] appears, read: measured here: epithelial PC-3E GFP cell survival.
[21] abbreviates: measured here: mesenchymal TEM4-18 mCherry cell survival.
[22] abbreviates: MELAS cybrid survival, CellTiter-Glo 48 h, stronger effect = higher value.
Where [23] appears, read: Rieske KO mouse fibroblast survival, CellTiter-Glo 72 h.

“And” between values parts separate entries of the source, which are not always exact repeats. Equal values may be shown once. The source made the active and inactive calls. Unless noted, no rule for the calls is given here.

Sequence of Mitogen-activated protein kinase 7 (Homo sapiens) (Q13164 whole entry, looked up, the tested form may be a part): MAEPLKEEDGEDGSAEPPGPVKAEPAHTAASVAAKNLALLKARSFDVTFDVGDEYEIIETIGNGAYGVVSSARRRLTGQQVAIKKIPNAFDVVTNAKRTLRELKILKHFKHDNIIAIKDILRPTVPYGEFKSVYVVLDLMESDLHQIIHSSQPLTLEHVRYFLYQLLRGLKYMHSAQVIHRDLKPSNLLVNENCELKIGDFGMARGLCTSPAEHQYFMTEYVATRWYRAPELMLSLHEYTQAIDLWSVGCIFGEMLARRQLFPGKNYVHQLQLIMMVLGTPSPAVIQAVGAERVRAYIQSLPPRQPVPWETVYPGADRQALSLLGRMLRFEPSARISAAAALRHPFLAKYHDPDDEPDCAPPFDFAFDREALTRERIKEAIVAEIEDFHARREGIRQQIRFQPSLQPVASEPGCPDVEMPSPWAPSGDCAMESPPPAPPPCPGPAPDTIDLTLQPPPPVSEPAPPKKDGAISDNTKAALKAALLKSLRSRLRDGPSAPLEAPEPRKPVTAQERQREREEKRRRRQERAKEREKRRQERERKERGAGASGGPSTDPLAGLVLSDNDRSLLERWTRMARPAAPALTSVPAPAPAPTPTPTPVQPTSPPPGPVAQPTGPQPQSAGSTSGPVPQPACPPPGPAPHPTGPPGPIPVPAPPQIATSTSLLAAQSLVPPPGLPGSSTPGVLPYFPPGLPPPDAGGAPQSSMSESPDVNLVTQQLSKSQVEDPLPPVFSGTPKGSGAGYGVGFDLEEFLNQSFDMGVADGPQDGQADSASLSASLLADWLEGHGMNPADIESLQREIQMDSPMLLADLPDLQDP

On to `CCCN(CCC)S(=O)(=O)c1ccc(C(=O)O)cc1`, for which the results for the fluorescence ratio in [1] and in [4] were 1.02 (inactive) and 0.94 (inactive), respectively. Further, the inhibition was -3.18% (inactive) in assay [2], -0.48% (inactive) in assay [3] and 0.15% (inactive) in assay [13]. The nuclear beta-catenin stimulation in [5] (at 10 µM) is -1.3% (inactive); in assay [5] (stimulation, at 2 µM) it was -0.2%. For the same compound, the insulin secretion stimulation in [6] was 0.5% (inactive). In assay [7], the viability decrease is -23.6% (inactive). In addition, the tube area decrease in assay [8] was -14.2% (inactive). In assay [9], the GLP1 secretion stimulation is -0.7% (inactive). Besides, in [10], the inhibition of viability was 12.4% (inactive). Moreover, the results for the viability decrease (inhibition) in [11] and in assay [12] were 14.9% (inactive) and -10.5% (inactive), respectively. Besides, in assay [14], the red/green cell ratio (normalised) was 1.43 (inactive). The normalised cell number is 0.78 in assay [14] (setting [20]) and 1.12 in [14] (setting [21]). Besides, the z-score in assay [15] (setting [22]) is -0.112 (inactive) and 0.174 (inactive); in assay [15] (setting [23]), -0.203 and 0.258. The remaining NAD in assay [16] is 10 nM (inactive). Besides, the luciferase signal in assay [17] was 80 AU (inactive). Further, the log fold change Tl+ flux in the assay with F380Y was -0.012 (inactive).

Take `c1ccc2c(CC3=NCCN3)cccc2c1`: the results for the fluorescence ratio in [1] and in assay [4] were 1.03 (inactive) and 1.02 (inactive), respectively. The inhibition in assay [2] was -3.18% (inactive); in [3] it was -2.76% (inactive); in assay [13] it was -9.35% (inactive). Moreover, the nuclear beta-catenin stimulation in [5] (at 10 µM) was 0.4% (inactive); in assay [5] (stimulation, at 2 µM), 1.1%. Also, the insulin secretion stimulation in assay [6] is -1.7% (inactive). Also, the viability decrease in assay [7] was -2.25% (inactive). Also, the tube area decrease in assay [8] was 20.2% (inactive). Further, in [9], the GLP1 secretion stimulation is 2.8% (inactive). Further, the inhibition of viability in assay [10] is -0.7% (inactive). Further, the viability decrease (inhibition) in assay [11] is 19.7% (inactive); in assay [12], 8% (inactive). The red/green cell ratio (normalised) in assay [14] was 0.84 (inactive). Also, the figures for the normalised cell number in assay [14] (setting [20]) and in [14] (setting [21]) were 1.03 and 0.86, respectively. Also, the z-score is -0.272 (inactive) and 0.214 (inactive) and 0.142 (inactive) in assay [15] (setting [22]); -0.0845 and -0.183 and -0.115 in assay [15] (setting [23]). For the same compound, in assay [16], the remaining NAD is 10 nM (inactive). Moreover, the luciferase signal in [17] is 44 AU (inactive). The log fold change Tl+ flux in the assay with F380Y is -0.0182 (inactive).

For the compound `CCOc1ccc2ccccc2c1C(=O)N[C@@H]1C(=O)N2[C@@H]1SC(C)(C)[C@@H]2C(=O)O`, the parasite load remaining in [18] was 85.4% (inactive) and 87.9% (inactive). Moreover, the viability in [18] was 103% and 91.5%. In addition, the fluorescence ratio was 1.06 (inactive) in [1] and 0.98 (inactive) in assay [4]. Further, the inhibition in [2] was -10.4% (inactive); in assay [3] it was -6.58% (inactive); in assay [13], -5.14% (inactive). In addition, the nuclear beta-catenin stimulation in assay [5] (at 10 µM) is -0.5% (inactive); in assay [5] (stimulation, at 2 µM), 0.1%. Besides, the insulin secretion stimulation in assay [6] is 0.3% (inactive). Moreover, in assay [7], the viability decrease is -12.1% (inactive). Further, the tube area decrease in [8] is -14.5% (inactive). In addition, the GLP1 secretion stimulation in [9] was -2.2% (inactive). Besides, the inhibition of viability in assay [10] is -10.6% (inactive). For the same compound, the values for the viability decrease (inhibition) in [11] and in assay [12] were 39.8% (inactive) and -29.8% (inactive), respectively. Also, the fold change was 1.06 (inactive) and 0.86 (inactive) in assay [19] (stronger effect = lower value, cell number ratio, induced over uninduced); 0.823 and 1.09 in [19] (measured here: relative caspase fold change +Dox/-Dox). Also, the cell count is 9950 and 9060 in assay [19] (measured here: total cells with miR-34 induction, stronger effect = lower value); 9360 and 10500 in [19] (measured here: total cells without miR-34 induction). The z-score in [15] (setting [22]) was 0.661 (inactive); in [15] (setting [23]), -0.47. The remaining NAD in assay [16] is 10 nM (inactive). The luciferase signal in [17] is 76 AU (inactive). Further, the log fold change Tl+ flux with F380Y was -0.0205 (inactive).

Usually inhibition stands for the drop in the measured response relative to a control, in per cent. One may read the viability as a read-out of living cells in per cent, often relative to untreated cells.

The values are drawn from PubChem BioAssay.
